Screen size: about 5,500 compounds; about 2,000 (36%) were called active. Another 18% or so got no clear call; they are omitted. Rule as the data show it: active = normalized growth mostly below about 0.91 (no sharp cut-off); inconclusive = no clear call, values can overlap the other calls; inactive = mostly above about 0.92. The list shows a part of the results.
Experiment: chemical genetic growth profiling, strain panel (AID 1159580);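 also: tested at 20 µM; growth read once vehicle control cultures reached saturation at 30 °C; 1 = growth at the plate median or of vehicle wells; lower values mean less growth of the strain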
Conditions: growth OD
[1] = S. cerevisiae deletion strains, locus YDL101C, strain DUN1, stronger effect = lower value
[2] = S. cerevisiae deletion strains, locus YHR030C, strain SLT2, stronger effect = lower value

Measured: normalized growth

N#Cc1ccc2[nH]cc(CCN(Cc3ccccc3)Cc3ccccc3)c2c1
inactive: S. cerevisiae deletion strains, locus YAR019C, strain CDC15, stronger effect = lower value 0.989 | S. cerevisiae deletion strains, locus YBL105C, strain PKC1, stronger effect = lower value 0.991 | S. cerevisiae deletion strains, locus YBR135W, strain CKS1, stronger effect = lower value 0.99 | S. cerevisiae deletion strains, locus YBR136W, strain MEC1, stronger effect = lower value 0.984 | S. cerevisiae deletion strains, locus YBR160W, strain CDC28, stronger effect = lower value 0.989 | S. cerevisiae deletion strains, locus YDL017W, strain CDC7, stronger effect = lower value 0.99 | S. cerevisiae deletion strains, locus YDL028C, strain MPS1, stronger effect = lower value 0.977 | [1] 0.98 | S. cerevisiae deletion strains, locus YDL108W, strain KIN28, stronger effect = lower value 0.983 | S. cerevisiae deletion strains, locus YDL132W, strain cdc53, stronger effect = lower value 0.985 | S. cerevisiae deletion strains, locus YDL214C, strain PRR2, stronger effect = lower value 0.943 | S. cerevisiae deletion strains, locus YDR052C, strain DBF4, stronger effect = lower value 0.992 | S. cerevisiae deletion strains, locus YDR054C, strain cdc34, stronger effect = lower value 0.978 | S. cerevisiae deletion strains, locus YDR226W, strain ADK1, stronger effect = lower value 0.978 | S. cerevisiae deletion strains, locus YDR477W, strain SNF1, stronger effect = lower value 0.969 | S. cerevisiae deletion strains, locus YER123W, strain YCK3, stronger effect = lower value 0.918 | S. cerevisiae deletion strains, locus YER133W, strain GLC7, stronger effect = lower value 0.964 | S. cerevisiae deletion strains, locus YFL009W, strain cdc4, stronger effect = lower value 0.982 | S. cerevisiae deletion strains, locus YFL029C, strain CAK1, stronger effect = lower value 0.986 | S. cerevisiae deletion strains, locus YFR003C, strain YPI1, stronger effect = lower value 0.992 | S. cerevisiae deletion strains, locus YFR019W, strain FAB1, stronger effect = lower value 0.967 | S. cerevisiae deletion strains, locus YFR028C, strain CDC14, stronger effect = lower value 0.982 | S. cerevisiae deletion strains, locus YGR040W, strain KSS1, stronger effect = lower value 0.956 | S. cerevisiae deletion strains, locus YGR052W, strain FMP48, stronger effect = lower value 1.05 | S. cerevisiae deletion strains, locus YGR092W, strain DBF2, stronger effect = lower value 0.943 | [2] 1.13 | S. cerevisiae deletion strains, locus YHR079C, strain IRE1, stronger effect = lower value 1.07 | S. cerevisiae deletion strains, locus YHR082C, strain KSP1, stronger effect = lower value 1.05 | S. cerevisiae deletion strains, locus YHR205W, strain SCH9, stronger effect = lower value 0.962 | S. cerevisiae deletion strains, locus YIL147C, strain SLN1, stronger effect = lower value 0.987 | S. cerevisiae deletion strains, locus YJL095W, strain BCK1, stronger effect = lower value 1.07 | S. cerevisiae deletion strains, locus YJL128C, strain PBS2, stronger effect = lower value 0.953 | S. cerevisiae deletion strains, locus YJL157C, strain FAR1, stronger effect = lower value 0.954 | S. cerevisiae deletion strains, locus YJR016C, strain ILV3, stronger effect = lower value 0.991 | S. cerevisiae deletion strains, locus YJR066W, strain TOR1 (second series), stronger effect = lower value 0.926 | S. cerevisiae deletion strains, locus YJR066W, strain TOR1, stronger effect = lower value 1.07 | S. cerevisiae deletion strains, locus YKL048C, strain ELM1, stronger effect = lower value 0.964 | S. cerevisiae deletion strains, locus YKL067W, strain YNK1, stronger effect = lower value 0.969 | S. cerevisiae deletion strains, locus YKL101W, strain HSL1, stronger effect = lower value 0.954 | S. cerevisiae deletion strains, locus YKL193C, strain SDS22, stronger effect = lower value 0.987 | S. cerevisiae deletion strains, locus YKL203C, strain TOR2, stronger effect = lower value 1.04 | S. cerevisiae deletion strains, locus YLR113W, strain HOG1, stronger effect = lower value 1.01 | S. cerevisiae deletion strains, locus YLR133W, strain CKI1, stronger effect = lower value 0.98 | S. cerevisiae deletion strains, locus YLR403W, strain SFP1, stronger effect = lower value 0.962 | S. cerevisiae deletion strains, locus YML070W, strain DAK1, stronger effect = lower value 0.95 | S. cerevisiae deletion strains, locus YMR001C, strain CDC5, stronger effect = lower value 0.988 | S. cerevisiae deletion strains, locus YMR205C, strain PFK2 (second series), stronger effect = lower value 0.972 | S. cerevisiae deletion strains, locus YMR277W, strain FCP1, stronger effect = lower value 0.993 | S. cerevisiae deletion strains, locus YNL006W, strain LST8, stronger effect = lower value 0.983 | S. cerevisiae deletion strains, locus YNL020C, strain ARK1, stronger effect = lower value 0.98 | S. cerevisiae deletion strains, locus YNL161W, strain CBK1, stronger effect = lower value 0.993 | S. cerevisiae deletion strains, locus YNL183C, strain NPR1, stronger effect = lower value 1.05 | S. cerevisiae deletion strains, locus YNL207W, strain RIO2, stronger effect = lower value 0.979 | S. cerevisiae deletion strains, locus YNL222W, strain SSU72, stronger effect = lower value 0.986 | S. cerevisiae deletion strains, locus YNL307C, strain MCK1 (second series), stronger effect = lower value 0.98 | S. cerevisiae deletion strains, locus YOL078W, strain AVO1, stronger effect = lower value 0.987 | S. cerevisiae deletion strains, locus YOL136C, strain PFK27, stronger effect = lower value 0.957 | S. cerevisiae deletion strains, locus YOR061W, strain CKA2, stronger effect = lower value 0.955 | S. cerevisiae deletion strains, locus YOR119C, strain RIO1, stronger effect = lower value 1.01 | S. cerevisiae deletion strains, locus YOR231W, strain MKK1, stronger effect = lower value 1.06 | S. cerevisiae deletion strains, locus YOR329C, strain SCD5, stronger effect = lower value 0.993 | S. cerevisiae deletion strains, locus YPL031C, strain PHO85, stronger effect = lower value 0.97 | S. cerevisiae deletion strains, locus YPL153C, strain RAD53, stronger effect = lower value 0.954 | S. cerevisiae deletion strains, locus YPL204W, strain HRR25, stronger effect = lower value 0.97 | S. cerevisiae deletion strains, locus YPL209C, strain IPL1, stronger effect = lower value 0.994 | S. cerevisiae deletion strains, locus YPL256C, strain CLN2, stronger effect = lower value 1.05 | S. cerevisiae deletion strains, locus YPR025C, strain CCL1, stronger effect = lower value 0.992 | S. cerevisiae deletion strains, locus YPR106W, strain ISR1, stronger effect = lower value 0.984 | S. cerevisiae deletion strains, locus YPR111W, strain DBF20, stronger effect = lower value 0.976 | S. cerevisiae deletion strains, strain NNK1, stronger effect = lower value 0.983 | S. cerevisiae deletion strains, strain TSCII, stronger effect = lower value 0.993

N#CCS(=O)(=O)c1cccs1
inactive: S. cerevisiae deletion strains, locus YAL013W, strain DEP1, stronger effect = lower value 0.988 | S. cerevisiae deletion strains, locus YBR229C, strain ROT2, stronger effect = lower value 1 | [1] 0.983 | S. cerevisiae deletion strains, locus YDR150W, strain NUM1, stronger effect = lower value 0.94 | S. cerevisiae deletion strains, locus YEL061C, strain CIN8, stronger effect = lower value 1.01 | S. cerevisiae deletion strains, locus YGR078C, strain PAC10, stronger effect = lower value 0.979 | [2] 0.996 | S. cerevisiae deletion strains, locus YHR087W, strain rtc3, stronger effect = lower value 1 | S. cerevisiae deletion strains, locus YJR043C, strain POL32, stronger effect = lower value 0.949 | S. cerevisiae deletion strains, locus YJR075W, strain HOC1, stronger effect = lower value 0.993 | S. cerevisiae deletion strains, locus YLR039C, strain RIC1, stronger effect = lower value 1.1 | S. cerevisiae deletion strains, locus YLR058C, strain SHM2 (second series), stronger effect = lower value 1 | S. cerevisiae deletion strains, locus YLR085C, strain ARP6, stronger effect = lower value 0.999 | S. cerevisiae deletion strains, locus YLR262C, strain YPT6, stronger effect = lower value 1.12 | S. cerevisiae deletion strains, locus YML094W, strain GIM5, stronger effect = lower value 0.975 | S. cerevisiae deletion strains, locus YMR219W, strain ESC1, stronger effect = lower value 1 | S. cerevisiae deletion strains, locus YMR263W, strain SAP30, stronger effect = lower value 0.961 | S. cerevisiae deletion strains, locus YNL153C, strain GIM3, stronger effect = lower value 0.968 | S. cerevisiae deletion strains, locus YNL298W, strain CLA4 (second series), stronger effect = lower value 1 | S. cerevisiae deletion strains, locus YNL322C, strain KRE1, stronger effect = lower value 1.02 | S. cerevisiae deletion strains, locus YNR030W, strain Alg12, stronger effect = lower value 0.989 | S. cerevisiae deletion strains, locus YPL055C, strain LGE1, stronger effect = lower value 0.92 | S. cerevisiae deletion strains, locus YPL241C, strain CIN2, stronger effect = lower value 0.983 | S. cerevisiae deletion strains, locus YPR135W, strain CTF4, stronger effect = lower value 0.885 | S. cerevisiae strains, strain wild type, stronger effect = lower value 1.01
